FMDV inh: antivirals against foot and mouth disease virus; 1.2% of 410,000 active; FMDV antiviral cell-based qHTS; Potency, µM (titrated, usually from 57.9 µM), for the others: at the top dose activity change, negative = inhibition, usual class: inhibitors; calls by dose curve; tested in HEK293T cells; further: read-out not given here; potency means the concentration at half of the fitted maximal effect; nearly all actives have a fitted effect of over 45% in size
Marburg entry inh: blocks Marburg virus binding to or entry into cells; Marburg virus pseudotyped entry inhibition, cell reporter; Potency, µM (top dose mostly 37.8 µM), without a hit: top-dose activity change, negative = inhibition, most hits filed as inhibitors; 1.8% of 300,000 active; AID 540276; calls by dose curve; tested in HEK293 cells; further: potency means the concentration at half of the fitted maximal effect
Lassa entry inh: Lassa virus entry inhibition; Lassa virus pseudotype entry inhibition, cell reporter; Potency, µM (series often up to 37.9 µM), for the others: at the top dose activity change, negative = inhibition, hits mostly inhibitors; 1.2% of 300,000 active; AID 540256; calls by dose curve; tested in HEK293 cells; further: potency means the concentration at half of the fitted maximal effect; nearly all actives have a fitted effect of over 50% in size
HCMV inh: human cytomegalovirus inhibition; HFF cells, HCMV-luciferase reporter, 72 h; active compounds read low; activity change, negative = inhibition, % at 57.5 µM; 4.5% of 410,000 active; in the data active means activity change below about -60%; inconclusive means no clear call, values can overlap the other calls; inactive means above about -39%
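Two-dose cell screen: HFF monolayers treated with compounds and infected with luciferase-expressing HCMV at 1 PFU/cell, 72 h at 37C, then lysed for luciferase measurement.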
An asterisk follows results filed as active; ? = inconclusive; . = no result given; + = active, no number; [ ] = another dose, or the depositor's remark. In the library only some 6.2% were active in any assay of this set; here they are far more common. On the % scale 0 is the no-effect control and ±100 the full control effect.

SMILES | FMDV inh | Marburg entry inh | Lassa entry inh | HCMV inh
CC(Nc1nc(-c2ccc3c(c2)NC(=O)CO3)cs1)c1ccccc1 (stereo not drawn) | -17.4% | ? | -14.3% | ?
CC(=O)Nc1nc2c(ccc3ccccc32)s1 | 38.2% | . | . | 118.6
CCOc1cc(C(=O)OCC(=O)c2c[nH]c3ccccc23)ccc1OCC(=O)N1CCOCC1 | -12.5% | 0.6%[46.1 µM] | -4.2% | 51.5
COc1ccc(C(C)=O)cc1CSc1nnnn1-c1ccc(O)cc1 | -19.1% | . | . | -30.6
O=C1CCC2CCCCC2O1 (stereo not drawn) | . | -0.5% | . | .
Cc1cc(Cl)ccc1OCC(=O)NC1CCCC1 | . | ? | -5.7% | -74.4*
Cc1ccc(N/C(N)=N/c2nc(C)cc(N3CCCCC3)n2)c(C)c1 | 15.8µM* | ? | ? | ?
COc1cccc(NC(=O)c2cnc(SCC(=O)N3CCOCC3)n(C)c2=O)c1 | 22.4µM* | . | 8.1%[46.1 µM] | 17.2
CCCc1cc(C(=O)Nc2cc(C)ccc2O)no1 | 40.7% | ? | ? | -69.1*
Cc1cc(C)nc(NC(=O)NS(=O)(=O)Nc2ccc(Br)cn2)n1 | 0.7% | -1.4% | 4.1% | .
CCOc1ccccc1C1CC(=O)Nc2cc3c(cc21)OCCO3 (stereo not drawn) | 17.8µM* | 8.2µM* | ? | -98.5*
CC(C)(C)OC(=O)[C@H](CCCCN)NC(=O)c1nc[nH]c1C(=O)N[C@@H](CCCCN)C(=O)OC(C)(C)C | -3.0% | . | . | -13.4
CCOc1ccc(N=Nc2ccc(O)c3ncccc23)cc1 | 13.6% | ? | -20.0%[46.1 µM] | -87.1*
COc1ccc2c(c1)[nH]c(=O)c1sc3ccccc3c12 | 8.6% | -16.0% | -12.5% | .
CCCn1cc(SCC(=O)Nc2ccc3c(c2)OCO3)c2ccccc21 | -9.2% | . | . | -65.5*
CCN(CC)CCCN1C(=O)CSC1c1ccc([N+](=O)[O-])cc1 (stereo not drawn) | -3.0% | . | . | -102.4*
CCOC(=O)NC(=O)/C(N=Nc1ccc(C(F)(F)F)cc1)=C(\C)O | -16.3% | -0.1%[46.1 µM] | 19.7%[46.1 µM] | ?
CCOC(=O)N1CCC(NC(=O)C2CCCN(S(=O)(=O)c3ccc4c(c3)oc(=O)n4C)C2)CC1 (stereo not drawn) | . | 8.7% | -15.7% | -62.8*
COc1ccc(CN(C)C(=O)c2ccncc2)c(OC)c1 | -8.2% | 23.0%[46.1 µM] | ? | .
CCOC(=O)C(=Cc1cc(=O)c(OC)co1)C(=O)OCC | 8.91µM* | ? | ? | -84.3*
Cc1nc2sc(-c3ccccc3)cc2c(=O)n1N | 39.8µM* | . | . | 0.0
COc1ccc(C(=O)Nn2c(SCc3cccc([N+](=O)[O-])c3)nc3ccccc3c2=O)cc1 | ? | 8.91µM* | 3.26µM* | -70.5*
CC(C)C[C@H](NC(=O)c1nc[nH]c1C(=O)N[C@@H](CC(C)C)C(=O)OC(C)(C)C)C(=O)OCc1ccccc1 | -25.1% | . | . | -101.1*
COc1cccc(C(=O)Nc2ccc(NC(=O)c3ccc(C(C)(C)C)cc3)cc2)c1 | -21.3% | . | 5.7%[46.1 µM] | -96.9*
CCN(Cc1ccncc1)C(=O)CC1C(=O)NCCN1Cc1ccc(F)c(F)c1 (stereo not drawn) | -15.5% | . | . | -77.9*
SMILES | FMDV inh | Marburg entry inh | Lassa entry inh | HCMV inh
COc1ccc(CNS(=O)(=O)c2cc(C(=O)Nc3cc(Cl)cc(Cl)c3)ccc2F)cc1 | -9.1% | . | -13.6%[46.1 µM] | -78.4*
COc1cccc(OC)c1OCCCSc1nc(C)cc(=O)[nH]1 | -12.6% | ? | -1.3% | 2.7
Cc1cc(C)cc(-n2cc(C(=O)O)c(=O)cc2C)c1 | -15.3% | ? | 10.3%[46.1 µM] | -80.4*
O=C(OCn1nnc2ccccc2c1=O)c1cccnc1Cl | -3.7% | -5.6% | 9.0% | 87.3
CCOC(=O)c1ccc(N=c2sc(C(=O)OC)cc(=O)n2-c2ccc(C(=O)OCC)cc2)cc1 | 20µM* | -12.5% | -13.8% | 195.0
Cc1cc2c(n1-c1ccc(C(=O)NCc3ccc(OC(C)C)cc3)cc1)CCCC2 | 14.1% | . | ? | -98.6*
CCOC(=O)C(NC(=O)c1cccc(Cl)c1)(OCc1ccccc1)C(F)(F)F (stereo not drawn) | -7.1% | ? | ? | -62.4*
COc1ccc(CNC(=O)c2ccc(Cn3nc(C)c([N+](=O)[O-])c3C)o2)cc1 | -28.4% | ? | -18.7%[46.1 µM] | 26.0
CCC(=O)N1CCN(c2ccc(NC(=O)c3ccc([N+](=O)[O-])o3)cc2Cl)CC1 | ? | ? | ? | -95.6*
C(=N\Nc1nc2ccccc2[nH]1)/c1c[nH]c2ccccc12 | -24.3% | ? | ? | 3.3
CCOc1cc(/C=C2\N=C3CCCCCN3C2=O)ccc1O | 92.5% | . | . | -19.5
CC(C)(C)C1CCC2(CC1)CC(=O)c1ccccc1O2 (stereo not drawn) | -7.3% | . | . | -60.5*
CCN(CC)CCN(Cc1cc2cc(C)ccc2[nH]c1=O)C(=S)Nc1ccccc1 | -13.7% | ? | -8.8%[46.1 µM] | -68.6*
Cc1nn(C)c2c1c(C(F)(F)F)cc(=O)n2CC(=O)N1CCN(c2ccccc2F)CC1 | -12.9% | . | 27.3%[46.1 µM] | 6.6
C/C(=N\NC(=O)COc1ccc(C(C)(C)C)cc1)c1ccccc1 | 4.1% | -4.5%[46.1 µM] | -4.8% | 7.5
CCCc1ccc(C(=O)N2CCN(c3ccccc3OCC)CC2)cc1 | -16.2% | -29.0% | -15.1% | -0.7
CCOC(=O)c1c(NC(=O)c2ccccc2N(C)S(=O)(=O)c2ccccc2)sc2c1CCCC2 | -10.6% | -19.6% | ? | ?
Cc1ccc(NC2CCCN(C(=O)c3ccccn3)C2)cc1C (stereo not drawn) | ? | . | . | 0.0
CCOC(=O)c1c(NC(=O)C2c3ccccc3Oc3ccccc32)sc(C(=O)N(CC)CC)c1C | ? | 12.6µM* | ? | .
CCN(Cc1ccccc1)S(=O)(=O)c1cc(C(=O)NCC2CCCCC2)ccc1OC | -29.3% | ? | ? | -83.0*
COc1ccc(C2/C(=C(/O)c3ccccc3)C(=O)C(=O)N2CCO)cc1 (stereo not drawn) | 12.4% | 2.2% | 12.0% | -18.5
Cc1ccc(CNc2nc(C)nc3sc4c(c23)CCC4)cc1 | ? | ? | 41.5%[14.3 µM] | ?
N#CSCC(=O)N1c2ccccc2CCc2ccccc21 | ? | ? | ? | -102.1*
CCc1cc2ccc(OC)cc2nc1SCC(=O)NNC(=O)c1ccco1 | -10.9% | -18.4%[46.1 µM] | 9.9%[46.1 µM] | -32.2
Clc1ccc(CN2CCCCCCC2)cc1Cl | -9.8% | 11.3% | -6.3% | 8.9
SMILES | FMDV inh | Marburg entry inh | Lassa entry inh | HCMV inh
COc1ccc(C2CC(=O)c3sc(NC(C)=O)nc3C2)cc1 (stereo not drawn) | -1.2% | ? | -7.3% | -70.2*
COc1cccc(NC(=O)NC2(C(F)(F)F)Oc3ccccc3O2)c1 | -19.7% | 8.2µM* | -18.9% | 29.9
Cc1ccccc1C(=O)NNC(=O)CCc1ccccc1 | -2.2% | -8.9%[46.1 µM] | 5.4% | -22.3
COc1cccc(CC(=O)Nc2ccc(S(=O)(=O)N3CCCCC3)cc2)c1 | 14.6% | 10µM* | ? | -6.2
COc1ccc(CCNC(=O)C(=O)NCC2OCCN2S(=O)(=O)c2ccc(Br)cc2)cc1OC (stereo not drawn) | -16.5% | ? | ? | 20.0
COCCCN1CN=C(NS(=O)(=O)c2ccc(C)cc2)NC1 | 13.1% | 4.1%[46.1 µM] | -0.4%[46.1 µM] | 40.4

Source: PubChem BioAssay (National Center for Advancing Translational Sciences (NCATS))
